# ERK EGF block: inhibitors of EGF-stimulated ERK signaling pathway | HEK293-V1b, EGF-stimulated phospho-ERK AlphaScreen | Potency, µM (series often up to 11.5 µM), without a hit: at the highest dose activity change, negative = inhibition, usual class: inhibitors | 0.41% of 130,000 active; active = well fitted inhibition curve with a large enough effect;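 also: plate controls were stimulated vehicle wells for no effect and unstimulated vehicle basal for full effect; nearly all actives have a fitted effect of over 55% in size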
#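 Cell line HEK293 (stable V1b), low serum overnight. Pretreatment: compound 30 min, 37C. EGF 25 nM, 5 min. Detection: SureFire AlphaScreen, 5 h RT. AC50 via standard Hill equation.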
# * = called active by the depositor; [ ] = dose if it differs, or a comment. Only a selection was taken, and hits are over-represented in it overall. Potency is read from the fitted curve at half-maximal effect.
SMILES,ERK EGF block
CC(C)(O)[C@@H]1CCC[N+]2(C)CCCC[C@H]12 (stereo not given in full),-12%
COCC(=O)N1CCC[C@@]2(CCN(C(c3ccccc3)c3ccccc3)C2)C1,16%
c1ccc(-c2csc3ncnc(NCC4COc5ccccc5O4)c23)cc1 (stereo not given),14µM*
CN(C)S(=O)(=O)c1ccc(-c2csc(N/N=C/c3ccc(O)cc3)n2)cc1,11µM*
O=c1cc(-c2ccccc2F)oc2ccccc12,12%
CS(=O)(=O)N1CCC[C@@]2(CCN(c3ccccn3)C2)C1,17%
COc1ccc(C2c3c(ncn(CCCO)c3=N)Oc3ccc4ccccc4c32)cc1OC (stereo not given),-2%[57.5 µM]
CN1CCN(c2ncc3nc(-c4cccs4)c(=O)n(C[C@H]4CCCO4)c3n2)CC1,-8%
COc1ccc2c(=O)cc(-c3ccc(O)cc3)oc2c1,-8%
COc1ccc2c(c1)O[C@H](c1ccc3c(c1)OCO3)[C@@H](OC(=O)NCc1ccco1)C2=O,-8%
COc1cccc(-c2ccc3ncnc(NCc4cccs4)c3c2)c1,28µM*
Cc1cccc2cc(/C=N/NC(=O)c3ccccc3O)c(Cl)nc12,20µM*
COc1ccccc1NS(=O)(=O)c1cccc(NC(=O)Cc2cccs2)c1,1%
CN1CCN(c2ccc(NC(=O)COc3ccccc3[N+](=O)[O-])cc2)CC1,-6%
NC(Cc1cc(I)c(Oc2cc(I)c(O)c(I)c2)c(I)c1)C(=O)O (stereo not given),0%
COC(=O)CC1c2ccccc2C(Cc2ccc3c(c2)OCO3)=C(C)N1C(=O)OC (stereo not given),4%
COc1ccc(CNc2ncnc3cc(Cl)ccc23)cc1,-12%
CC(C)C[C@H](NC(=O)c1[nH]cnc1C(=O)Nc1ccc(CNC(=O)OC(C)(C)C)cc1)C(=O)OCc1ccccc1,-12%[57.5 µM]
CC(Cc1ccccc1)C(=O)NCCc1c[nH]c2ccccc12 (stereo not given),0%
COc1cc(/C=C2/C(=O)NN(c3cccc(C)c3)C2=O)cc([N+](=O)[O-])c1O,-4%
CCOC(=O)c1cc2c(nc1N)CCCC2,-5%[57.5 µM]
FC(F)(F)c1ccccc1-c1ccc2ncnc(NC3CCNCC3)c2c1,28%
C[C@]12CCC(=O)C=C1CC[C@@H]1C2[C@@H](O)C[C@@]2(C)[C@H]1CC[C@]2(O)C(=O)CO (stereo not given in full),5%
C=CCOc1ccc(/C=C2\SC(=S)N(C(C(=O)O)c3ccccc3)C2=O)cc1 (stereo not given),0%[57.5 µM]
CCN(CC)CCn1c(-c2ccccc2)nc2c(NCCOC)nc(C)nc21,-5%
SMILES,ERK EGF block
O=C(O)[C@H]1[C@H]2C[C@H]3c4[nH]c5ccccc5c4CCN3C[C@@H]2CC[C@@H]1O,10%
CC(=O)CCOC1CCCCO1 (stereo not given),1%
Cc1ccc(/C=C2\SC(=S)N(CCCC(=O)NNC(=O)c3ccccc3O)C2=O)cc1,3%[57.5 µM]
O=c1c(-c2ccccc2)nc2cnc(N3CCNCC3)nc2n1C1CC1,5%
CCOC(=O)C1=C[C@@]2(CC)CCCN3CCc4c(n1c1ccccc41)C32 (stereo not given in full),7%
C[C@@H](C(=O)O)c1ccc(C(=O)c2ccccc2)s1,-1%[25.7 µM]
O=[N+]([O-])c1ccccc1N/N=C/c1cccc(O)c1O,2%[57.5 µM]
COc1ccc([C@@H]2[C@@H](O)[C@H](O)[C@@H](C)N2C)cc1OC,-1%
Cc1c(Cl)cccc1NC(=S)N=Nc1c(O)n(CN2CCOCC2)c2ccccc12,5%
Cc1ccccc1NS(=O)(=O)c1ccc(Cl)cc1,6%
Nc1ccccc1Nc1ccc([N+](=O)[O-])cc1[N+](=O)[O-],-6%
CCCCCCCCCCCCCCCC(=O)C(F)(F)F,-10%
C=CCN1C(=O)S/C(=C/c2ccc(Sc3nc4ccccc4[nH]3)o2)C1=O,25µM*
Cc1ccc2c(c1)S/C(=C/c1ccc[n+](C)c1)N2CCO,-5%
Cc1cc(C)nc(Sc2ncnc3sc4c(c23)CCC4)n1,3%
N#CCCN1CCCc2cc(N=Nc3ccc(C(F)(F)F)cc3)ccc21,22µM*
COc1cccc([C@@H]2Oc3ccc(OC)cc3C(=O)[C@H]2OC(=O)Nc2ccc(OC(F)F)cc2)c1,-1%
CCCCC/C=C\C/C=C\CCCCCCCC(=O)NCC(=O)O,6%
COc1cccc(CNc2nc(-c3cccnc3)nc3ccccc23)c1,4%
CCn1c(Cl)c(C=O)s/c1=N\S(=O)(=O)c1ccccc1,18µM*
